# Compound activity as filed in PubChem.
# MARV entry inh – blocks Marburg virus binding to or entry into cells; Marburg virus pseudotyped entry inhibition, cell reporter; Potency, µM (series often up to 37.8 µM), for inactives: at the top dose activity change, negative = inhibition, usual class: inhibitors; 300,000 tested, 1.8% active; AID 540276; calls by dose curve; tested in HEK293 cells
# VACV mCherry inh – inhibitors of vaccinia virus infection (mCherry reporter signal); 310,000 tested, 0.63% active; Vaccinia virus mCherry reporter infection, fluorescence; AID 720579; Potency, µM (doses to about 36.5 µM), without a hit: top-dose activity change, negative = inhibition, actives largely listed as inhibitors; calls by dose curve; tested in A549 cells; further: nearly all actives have a fitted effect of over 35% in size
# Vaccinia Venus – vaccinia inhibition (Venus reporter); Vaccinia virus Venus reporter expression, fluorescence; 330,000 tested, 0.46% active; Potency, µM (top dose mostly 36.5 µM), for the others: top-dose activity change, negative = inhibition, hits mostly inhibitors; calls by dose curve; tested in A549 cells; further: nearly all actives have a fitted effect of over 30% in size
# Sm TGR inh – S. mansoni TGR enzyme inhibition; Q962Y6; purified TGR, DTNB reduction, TNB absorbance 405 nm; Potency, µM (highest dose often 114 µM), for the others: top-dose activity change, negative = inhibition, usual class: inhibitors; 360,000 tested, 3% active; AID 485364; active means well fitted inhibition curve with a large enough effect; inconclusive means small, poorly fitted or top-dose-only effect; inactive means no such curve, though single readings can be large or run the other way; further: nearly all actives have a fitted effect of over 60% in size
#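 First, TGR (20 nM dispensed) and NADPH were mixed with compound. Second, a 15 min room-temperature incubation followed. Third, further NADPH and then DTNB were added to start the reaction. Finally, TNB absorbance was monitored kinetically.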
# FMDV antiviral – foot and mouth disease virus antiviral activity; FMDV antiviral cell-based qHTS; Potency, µM (titrated, usually from 57.9 µM), for the others: at the highest dose activity change, negative = inhibition, actives largely listed as inhibitors; 410,000 tested, 1.2% active; calls by dose curve; tested in HEK293T cells; further: read-out not given here; nearly all actives have a fitted effect of over 45% in size
# LASV entry inh – inhibitors of Lassa virus binding or cell entry; Lassa virus pseudotype entry inhibition, cell reporter; Potency, µM (top dose mostly 37.9 µM), inactives show at the highest dose activity change, negative = inhibition, hits mostly inhibitors; AID 540256; 300,000 tested, 1.2% active; calls by dose curve; tested in HEK293 cells; further: nearly all actives have a fitted effect of over 50% in size
# An asterisk follows results filed as active; i = inactive; ? = inconclusive; · = not tested or not shown; [ ] = dose if it differs, or a comment. An excerpt weighted towards active compounds, which were near 5.4% of everything screened. On the % scale 0 is the no-effect control and ±100 the full control effect; potency means the concentration at half of the fitted maximal effect.
SMILES,MARV entry inh,VACV mCherry inh,Vaccinia Venus,Sm TGR inh,FMDV antiviral,LASV entry inh
COc1ccc(Cl)cc1S(=O)(=O)N1CCN(C(=O)c2n[nH]c(=O)c3ccccc23)CC1,?,28µM*,?,·,?,?
O=C(CCCN1C(=O)c2ccccc2C1=O)Nc1sc2c(c1C(=O)NCc1ccco1)CCC2,?,-14%,-7%,40µM*,-1%,-4%
CCOC(=O)c1ccc(N2C(=O)CC(N3CCOCC3)C2=O)cc1 (centres undefined),0%[46.1 µM],-6%,9%,?,-5%,?
CC(=O)c1cccc(NC(=O)c2nc3ccccc3nc2N2CCCCC2)c1,·,4%,4%,7%,-1%,-10%[46.1 µM]
O=C(CCCNS(=O)(=O)c1ccccc1)NCc1ccco1,?,·,·,-5%,-5%,-7%
Cc1oc2ncn(CC(C)C)c(=O)c2c1C(=O)NCCCN(C)Cc1ccccc1,·,i,-16%,11%,-7%,?
CCN1C(=NCc2cccc(Cl)c2)NC(c2cccc(C(F)(F)F)c2)C(C(=O)OC)=C1C (centres undefined),-25%[14.2 µM],·,·,·,·,-42%[14.3 µM]
O=[N+]([O-])c1cccc(S(=O)(=O)N2CCN(c3nc(-c4ccccc4)nc4ccccc34)CC2)c1,·,-4%,-18%,·,·,·
Cc1c2cnn(CC(=O)NCC(C)c3ccccc3)c(=O)c2c(C)n1Cc1cccc(Cl)c1 (centres undefined),17%[46.1 µM],2%,-12%,-3%,-5%,-1%[46.1 µM]
C#Cc1ccc([C@@H]2C=C(C(=O)N3CCN(Cc4ccccc4)CC3)O[C@H](OCCCCO)C2)cc1,·,·,·,13µM*,·,·
CCCCn1c(SCC(=O)NCc2ccco2)nc2ccccc2c1=O,-15%,i,-10%,-20%,-1%,9%
CN(C)c1ccc(C2Nc3cccc4cccc(c34)N2)cc1,·,·,·,32µM*,0%,·
CCC(=NCCc1c[nH]c2ccccc12)c1c(O)n(C)c(=O)n(C)c1=O,?,·,·,-5%,16µM*,?
COc1ccc(CNC(=O)c2cnn3c(C)c(Cc4ccc(F)cc4)c(C)nc23)cc1,·,?,?,-3%,?,?
COc1ccc(C)cc1NC(=O)Nc1ccccc1OCc1cc(=O)n2ccccc2n1,·,i,-14%,0%,-13%,-1%[46.1 µM]
CC(C)OC(=O)c1c(-c2ccc(C(C)C)cc2)csc1NC(=O)C1CCCO1 (centres undefined),?,-11%,-6%,16%,?,5.6µM*
Cc1ccc(S(=O)(=O)Nc2nc3n(n2)C(c2ccc(Cl)cc2)CC(=O)N3)cc1 (centres undefined),-17%,·,-11%,11%,-14%,1%
O=C(O)C1C2C=CC(O2)C1C(=O)Nc1ccccc1C(F)(F)F (centres undefined),4%,·,2%,8.9µM*,-16%,-6%
CCc1ccc(C(=O)/C=C/c2ccc([N+](=O)[O-])o2)cc1,?,-12%[1.46 µM],-3%,3.2µM*,35µM*,?
O=C(/C=C/c1cccc(Cl)c1)c1ccc([N+](=O)[O-])o1,·,10µM*,10µM*,0.71µM*,11µM*,·
Cc1cc(C)nc(N/N=C/C=C/c2ccccc2)n1,17%,-8%,-2%,-8%,19%,10%
CC1(C)CC(=O)C2=C(C1)N(c1cccnc1)C(N)=C(C#N)C2c1cccs1 (centres undefined),11%,-13%,-13%,50µM*,0%,18%
COC(=O)c1ccc(OCC2c3cc(OC)c(OC)cc3CCN2C(=O)c2cccc(C)c2)cc1 (centres undefined),·,-9%,-9%,8%,?,?
Cc1ccc2cc(C(c3nnnn3C(C)(C)C)N3CCCCCC3)c(=O)[nH]c2c1 (centres undefined),5%,-4%,-8%,11µM*,6%,-6%
Cn1nc(C(C)(C)C)cc1C(=O)Sc1cccc(Br)c1,-3%[46.1 µM],i[7.34 µM],-6%[7.34 µM],13µM*,-30%,-16%
COc1ccc(N2C(N)=C(C#N)C(c3cccnc3)C3=C2CC(C)(C)CC3=O)cc1 (centres undefined),?,·,-18%,10µM*,-15%,-25%
